Source: PubChem (National Center for Advancing Translational Sciences (NCATS))
IL-1B inflam inh = qHTS for Inhibitors of Inflammasome Signaling: IL-1-beta AlphaLISA Primary Screen. 360,000 tested, 4.7% active. THP-1 LPS/ATP IL-1B secretion, AlphaLISA, 16 h; hits give low values. activity change, % at 57.5 µM; in the data active = activity change below about -50%; inconclusive = mostly about -30% to -49%
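Secreted IL-1B measured by AlphaLISA bead assay after 16 h compound exposure of THP-1 cells; compounds (final up to 57.5 uM) added 1 h before LPS (250 ng/mL) and ATP (1.25 mM) stimulation; lower signal means less secretion.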
DT40 TDP1 CPT = qHTS for Inhibitors of human tyrosyl-DNA phosphodiesterase 1 (TDP1): qHTS in cells in presence of CPT; chicken DT40 Tdp1-/-;hTDP1 cells + 20 nM CPT, ATP luminescence, 48 h; 420,000 tested, 12% active; Potency, µM (titrated, usually from 46.2 µM), without a hit: top-dose activity change, negative = growth inhibition, hits mostly inhibitors; also: potency is read from the fitted curve at half-maximal effect; nearly all actives have a fitted effect of over 55% in size
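Chicken DT40 Tdp1-/- cells complemented with human TDP1, 400 cells/well, exposed to compounds plus 20 nM camptothecin for at least 48 h at 37 C; viability read as ATP content by CellTiter-Glo luminescence.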
TDP1 cell noCPT = qHTS for Inhibitors of human tyrosyl-DNA phosphodiesterase 1 (TDP1): qHTS in cells in absence of CPT; Potency, µM (series often up to 46.2 µM), inactives show at the highest dose activity change, negative = growth inhibition, usual class: inhibitors; 420,000 tested, 15% active; DT40 Tdp1-/- hTDP1 cells, no CPT, ATP luminescence, 48 h; also: potency is read from the fitted curve at half-maximal effect; nearly all actives have a fitted effect of over 55% in size
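Readout: luminescence from CellTiter-Glo after 30 min in the dark at RT. Cells: DT40 Tdp1-/- with stable hTDP1, 400/well. Exposure: compounds alone, ≥48 hr, 37 °C.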
Six1-Eya2 blk = qHTS Assay for Inhibitors of the Six1/Eya2 Interaction. Homeobox protein SIX1 (Homo sapiens) + Protein phosphatase EYA2 (Homo sapiens), …. AlphaScreen GST-Six1/His-Eya2 binding, biochemical; hits give low values. activity change, % (no concentration beside the values). 360,000 tested, 0.56% active; in the data active = activity change below about -65%; inconclusive = mostly about -30% to -63%
Target sequence (O00167 whole entry, looked up): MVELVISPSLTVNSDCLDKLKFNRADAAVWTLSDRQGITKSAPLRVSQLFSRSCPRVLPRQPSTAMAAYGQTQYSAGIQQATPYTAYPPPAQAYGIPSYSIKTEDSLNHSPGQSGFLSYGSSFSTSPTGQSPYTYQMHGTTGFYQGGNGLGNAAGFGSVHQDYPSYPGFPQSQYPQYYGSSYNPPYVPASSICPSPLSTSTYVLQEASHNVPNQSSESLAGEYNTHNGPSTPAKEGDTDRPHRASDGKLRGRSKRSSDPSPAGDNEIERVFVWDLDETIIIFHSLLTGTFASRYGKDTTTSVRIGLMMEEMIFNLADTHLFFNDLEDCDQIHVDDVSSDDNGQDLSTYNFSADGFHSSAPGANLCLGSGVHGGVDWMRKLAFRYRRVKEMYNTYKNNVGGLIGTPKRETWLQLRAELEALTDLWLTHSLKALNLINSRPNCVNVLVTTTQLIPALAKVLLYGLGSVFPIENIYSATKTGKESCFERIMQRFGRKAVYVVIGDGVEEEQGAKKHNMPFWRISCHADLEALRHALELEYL
Target sequence (Q15475 whole entry, looked up): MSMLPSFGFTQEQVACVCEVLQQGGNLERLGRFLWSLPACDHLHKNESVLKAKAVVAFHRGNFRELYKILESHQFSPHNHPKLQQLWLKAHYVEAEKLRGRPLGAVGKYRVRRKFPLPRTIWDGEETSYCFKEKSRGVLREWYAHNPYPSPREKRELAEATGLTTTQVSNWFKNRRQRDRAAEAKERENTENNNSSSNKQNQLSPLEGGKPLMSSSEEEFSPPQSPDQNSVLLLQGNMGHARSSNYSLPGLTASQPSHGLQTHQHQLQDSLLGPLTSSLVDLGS
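Homogeneous AlphaScreen proximity assay pairing GST-Six1 with His-tagged Eya2 (added as 5X mix: 250 nM and 500 nM) in 50 mM Tris pH 8.0, 300 mM NaCl, 1 mM TCEP. Glutathione donor and nickel acceptor beads; 1 h, 37 °C, dark.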
TDP1 inh = qHTS Assay for Inhibitors of Tyrosyl-DNA Phosphodiesterase (TDP1). Tyrosyl-DNA phosphodiesterase 1 (Homo sapiens), Q9NUW8. AID 485290, 2010. 350,000 tested, 0.28% active. recombinant TDP1, AlphaScreen DNA substrate cleavage. Potency, µM (highest dose often 130 µM), for inactives: at the highest dose activity change, negative = inhibition, hits mostly inhibitors; also: potency is read from the fitted curve at half-maximal effect; nearly all actives have a fitted effect of over 40% in size
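Compounds were preincubated with Tdp1 (1 nM final) for 15 min at room temperature before substrate (15 nM final) started a 5 min reaction; beads (10 ug/ml final) were then added for 10 min before AlphaScreen detection.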
CtBP-E1A inh = qHTS Assay for Inhibitors of the CtBP/E1A Interaction; CtBP / adenovirus E1A interaction (AlphaScreen); AlphaScreen GST-E1A/His-CtBP binding, 1536-well; hits give low values; activity change, % (concentration not given with the values); 340,000 tested, 0.49% active; AID 651724, 2012; in the data active = activity change below about -65%; inconclusive = mostly about -30% to -63%
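Protein mix (5X: 125 nM each GST-E1A, His-CtBP) was incubated with pinned compound 2 h at 37 deg C in dark, in 50 mM Tris pH 8.0 buffer with 300 mM NaCl. Glutathione donor and nickel acceptor beads followed; AlphaScreen signal read after 1 h.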
Numbers without * were called inactive; ? = inconclusive; / = no result given; [ ] = remark or other dose. This is a sample that favours compounds with a hit; in the whole collection about 18% have one here. Unless noted, calls follow the shape of the dose curve; as a rule, active = well fitted curve in the direction sought with a large enough effect; inconclusive = small, poorly fitted or top-dose-only effect, or another doubt; inactive = no such curve, though single readings can be large; an effect the other way counts as inactive or inconclusive. % is scaled to controls: 0 for no effect and ±100 for the full control effect.

SMILES	IL-1B inflam inh	DT40 TDP1 CPT	TDP1 cell noCPT	Six1-Eya2 blk	TDP1 inh	CtBP-E1A inh
COCCCn1c(C)nc2c(c1=O)c1nc3ccccc3nc1n2CCc1ccccc1	-12	?	16µM*	7	0%	1
COc1ccc(C=CC(=O)c2ccc(OC)c(OC)c2O)cc1OC	?	?	?	-2	/	4
NC(=O)c1cc2nc(-c3ccco3)cc(C(F)(F)F)n2n1	-3	-5%	-12%	-72*	2%	-80*
O=C(NNC(=O)c1ccc([N+](=O)[O-])o1)c1ccccc1	-15	?	?	-4	6%	-2
O=C(c1cnc2sccn2c1=O)N(Cc1ccccc1)c1ccccn1	25	10%	-4%	2	7%	-4
O=C(CNC1CCCCC1)Nc1ccc(Cl)cc1	-28	-11%	-29%	-8	/	/
Cc1[nH]c2ccccc2c1/C=N/Nc1ccccn1	/	/	/	/	5%	/
Cc1cc(C)c(S(=O)(=O)N2CC=C(c3ccccc3)CC2)c(C)c1	-5	?	-13%	24	/	4
COc1ccc(N2CCN(C(=O)CCS(=O)(=O)c3cc(Br)cc4c3N(C(=O)C3CC3)CC4)CC2)cc1	/	-8%	-17%	/	5%	/
CCOc1ccc(CCNC(=O)c2cc3c(C)nccc3[nH]c2=O)cc1OCC	13	12µM*	13µM*	-2	5%	-11
Cc1cc(NC(=O)CCC(=O)N(c2ccccc2)C2(C(=O)NC3CCCCC3)CCCC2)no1	-61*	-22%	-29%	15	0%	0
O=C(Nc1ccc(N2CCN(C(=O)c3ccco3)CC2)cc1)C(c1ccccc1)c1ccccc1	10	21µM*	16µM*	-10	7%	0
CC(C)CCOc1ccc(Oc2nc(N(C)C)nc(N(C)C)n2)nn1	/	18µM*	?	/	-5%	/
COC(=O)c1ccc(OCC(O)CN2CCOCC2)cc1 (stereo not drawn)	-7	-4%	-14%	-10	/	/
CC(=O)Nc1ccc(S(=O)(=O)Nc2ccc3c(c2)CCC3)cc1	-3	-75%	13µM*	11	3%	1
COc1ccc(CCNC(=O)CN2C(=O)c3ccccc3S2(=O)=O)cc1OC	5	16%	1%	4	2%	6
Cc1ccc2c(c1)C(=O)C(=O)N2CC(=O)OC(C)C	13	5.2µM*	5.8µM*	0	4%	2
COc1ccc(NC(=O)C2CCC(N3C(=O)C4CCCCC4C3=O)CC2)cc1 (stereo not drawn)	13	10%	-28%	7	5%	-1
NC(=O)c1sc2nc3c(cc2c1N)CCCCCC3	-97*	?	?	-4	-5%	-4
O=C(Nc1ccc(Br)cc1F)c1cc(S(=O)(=O)NCc2ccc(F)cc2)ccc1F	/	-11%	?	/	3%	/
Cc1ccc(OCC(=O)N/N=C/c2cn(C)c3ccccc23)cc1	12	-12%	-33%	0	/	6
COc1ccc(C(=O)NCc2ccc3c(c2)CCN3C(C)=O)cc1OC	/	14%	-13%	/	-1%	/
CCCc1c(-c2cccc(Cl)c2)ncn1Cc1cccc(-c2ccccc2)c1	-6	21µM*	18µM*	-18	/	6
CN(Cc1ccccc1)C(=O)c1nc2ccccn2c1CN1CCc2sccc2C1	-94*	-22%	?	-13	/	-11
C/C(CC(=O)Nc1ccc(N(C)C)cc1)=N\NC(=O)c1ccc(Cl)cc1	-6	-1%	14%	-19	/	-12
SMILES	IL-1B inflam inh	DT40 TDP1 CPT	TDP1 cell noCPT	Six1-Eya2 blk	TDP1 inh	CtBP-E1A inh
Cc1ccccc1NS(=O)(=O)c1cc(C(=O)N2CCc3ccccc3C2)ccc1C	-3	1%	-10%	-6	7%	-21
COc1ccccc1CN(C)C(=O)c1cc(-c2cccs2)nc2ccccc12	-11	?	16µM*	-19	/	-5
O=C(c1ccc(Cn2c(=S)[nH]c3cc4c(cc3c2=O)OCO4)cc1)N1CCN(c2ccccc2)CC1	-3	?	23µM*	-16	6%	0
O=C(NCCN1C(=O)S/C(=C\c2ccccc2F)C1=O)C1=COCCO1	2	?	2.9µM*	0	0%	7
C/C(=C/c1ccccc1)C(=O)N1CC(C)OC(C)C1 (stereo not drawn)	39	-13%	-21%	-3	0%	/
Cc1ccc(/C=N\NC(=O)C2CN(S(=O)(=O)c3ccccc3)CCN2S(=O)(=O)c2ccccc2)cc1 (stereo not drawn)	-5	?	18µM*	-12	-2%	-11
CCN(C(=O)c1cc(S(=O)(=O)N2CCOCC2)cn1C)c1ccc(OC)cc1	/	-30%	-18%	/	-1%	/
O=C(CN1C(=O)CCC1=O)Nc1ccc2c3c(cccc13)CC2	18	7%	11%	4	0%	19
COc1ccccc1CNC(=O)CCC1N=C2c3ccccc3N=C(SCC(=O)NCCc3ccccc3)N2C1=O (stereo not drawn)	/	-25%	-28%	/	2%	/
CCCCC(O)(CCCC)C(=O)NN(C(=O)OCC)c1ccccc1	-10	?	?	1	3%	-17
CC1CCCCN1c1nnc(NC(=O)Nc2ccccc2F)s1 (stereo not drawn)	/	?	21µM*	/	11%	/
O=C(/C=C/c1ccc2ccccc2n1)c1cc(Br)ccc1O	44	12µM*	?	-7	5%	-5
CN1CCN(c2ccc(CNC(=O)C3Cc4c(-c5cccc(F)c5)ccnc4O3)cc2)CC1 (stereo not drawn)	?	?	21µM*	-9	/	-11
Cc1ccc(-c2nn(Cc3ccccc3)cc2/C=C/C(=O)O)cc1	42	-10%	-1%	9	9%	-2
